Peg3 promoter = Peg3 promoter activity inhibition | 1.7% of 360,000 active | inhibition, % at 20 µM | HeLa PEG-Prom luciferase reporter, luminescence, overnight;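 active means inhibition of at least 50% at 20 µM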
TWEAK-Fn14 inh = TWEAK-Fn14 signaling inhibition; TWEAK-stimulated Fn14 reporter cells, luciferase luminescence, 8 h; inhibition, % at 10 µM; 2% of 360,000 active; AID 1159606; in the data active means inhibition above about 50%
TROY NFkB inh = blocks TROY-dependent signaling in reporter cells | inhibition, % at 10 µM | AID 1347056 | Q293 LMP1-TROYcd NF-kB luciferase reporter, 4 h | 0.98% of 360,000 active;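 active means compounds whose plate-normalised and pattern-corrected inhibition of the luciferase reporter signal at the single screening dose is 50% or more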
HIF-2a inh = blocks HIF-2a reporter activity; 786-0 RCC cells HIF-2a reporter, luciferase luminescence, overnight; inhibition, % at 18.8 µM; 0.72% of 360,000 active;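 active means inhibition of the luminescence signal of 40% or more relative to plate controls, in a single-dose primary screen at 18.75 µM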
CF NFkB inh = inhibitors of cystic fibrosis induced NF-kB; KKLEB NF-kB-GFP reporter, PAF-induced, GFP fluorescence overnight; 0.86% of 360,000 active; AID 588850; inhibition, % at 5 µM;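 active means at least 50% inhibition at 5 µM, scaled per plate between neutral and stimulator controls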;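 further: PAF is a Pseudomonas aeruginosa culture filtrate used as stimulus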
KKLEB tox = counter-screen for CF NF-kB inhibitors: cytotoxicity; KKLEB CF airway cells viability, ATPlite luminescence, overnight; hits give low values; cells stimulated with P. aeruginosa culture filtrate; activity change (cytotoxicity), % at 5 µM; 0.36% of 360,000 active;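 active means corrected activity change at or below -50% at 5 µM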
Mdm2-MdmX confirm = confirmation of inhibitors of human Mdm2/MdmX interaction, set 2. shares compounds with HIF-2a inh. SaOS-2 split-luciferase Mdm2/MdmX complementation, luminescence. inhibition, % at 8 µM. 99% of 740 active. AID 504601;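 active means mean inhibition of the luminescence signal across two replicates at or above 26 percent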
Target sequence (O15151 whole entry, looked up): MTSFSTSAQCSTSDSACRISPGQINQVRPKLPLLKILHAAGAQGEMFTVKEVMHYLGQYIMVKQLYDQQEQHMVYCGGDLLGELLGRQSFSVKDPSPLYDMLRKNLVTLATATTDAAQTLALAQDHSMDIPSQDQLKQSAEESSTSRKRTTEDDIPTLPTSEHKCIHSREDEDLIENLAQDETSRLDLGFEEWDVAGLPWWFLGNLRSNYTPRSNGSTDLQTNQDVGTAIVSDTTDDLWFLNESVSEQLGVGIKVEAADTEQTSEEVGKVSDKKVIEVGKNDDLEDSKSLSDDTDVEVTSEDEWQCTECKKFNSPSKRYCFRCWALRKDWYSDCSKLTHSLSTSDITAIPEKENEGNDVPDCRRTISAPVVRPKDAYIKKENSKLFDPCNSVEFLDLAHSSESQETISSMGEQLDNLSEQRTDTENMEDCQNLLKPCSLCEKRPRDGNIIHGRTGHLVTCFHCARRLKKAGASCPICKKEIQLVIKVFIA
Target sequence (Q00987 whole entry, looked up): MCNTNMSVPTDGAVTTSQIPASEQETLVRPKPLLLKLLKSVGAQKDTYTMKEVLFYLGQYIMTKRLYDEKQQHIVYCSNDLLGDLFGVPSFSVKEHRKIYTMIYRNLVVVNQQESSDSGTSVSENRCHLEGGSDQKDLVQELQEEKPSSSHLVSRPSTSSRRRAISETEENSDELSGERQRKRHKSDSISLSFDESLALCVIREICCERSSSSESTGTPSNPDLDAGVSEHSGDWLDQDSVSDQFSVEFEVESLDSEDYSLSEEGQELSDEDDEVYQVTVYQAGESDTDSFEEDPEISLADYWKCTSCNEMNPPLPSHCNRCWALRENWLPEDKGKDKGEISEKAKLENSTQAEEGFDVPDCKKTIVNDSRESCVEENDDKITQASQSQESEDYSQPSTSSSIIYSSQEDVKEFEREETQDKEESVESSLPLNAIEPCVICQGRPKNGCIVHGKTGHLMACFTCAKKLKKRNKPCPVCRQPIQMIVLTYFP
HIF-2a conf = HIF-2a inhibition, single concentration confirmation | inhibition, % at 18.8 µM | AID 651580 | 786-0 RCC cells, HIF-2a luciferase reporter luminescence, overnight | shares compounds with HIF-2a inh | 56% of 1,800 active;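 active means mean inhibition across four replicates of at least 40 percent at the single tested concentration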
HIF-1a counter = inhibits HIF-1a reporter, a counter-screen for HIF-2a inhibitors; MiaPaCa-2 HIF-1a luciferase reporter, desferoxamine, overnight; shares compounds with HIF-2a inh; AID 651589; inhibition, % at 18.8 µM; 72% of 1,800 active;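 active means mean inhibition of the reporter signal across four replicates at the single tested dose of 50% or more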
Of the large screens only hits and unclear results are named; the others gave an inactive call (follow-up assays come after a bar, where shown). An excerpt weighted towards active compounds, which were near 3.9% of everything screened.

Cc1ccc(-c2nnc(SCC(=O)N/N=C/c3c(C)nn(-c4ccccc4)c3C)n2-c2ccccc2)cc1	none
COCc1ccc(C(=O)OC(C)C(=O)Nc2c(C)n(C)n(-c3ccccc3)c2=O)cc1 (stereo unspecified)	none
CCc1nnc(NC(=O)c2ccc(S(=O)(=O)N3CCCCCC3)cc2)s1	none
O=S1(=O)C=C(Sc2nnc(-c3ccccc3)o2)c2ccccc21	Peg3 promoter 110, TWEAK-Fn14 inh 103, TROY NFkB inh 62, HIF-2a inh 95, CF NFkB inh 97, KKLEB tox -72 | Mdm2-MdmX confirm 100
NC1=NC[C@@H](CC2CCCCC2)N1CCc1cc(C(F)(F)F)cc(C(F)(F)F)c1	Peg3 promoter 94 | Mdm2-MdmX confirm 103
COc1ccc(C(=O)/C=C/C(=O)N(CC(=O)NC2CCCCC2)Cc2ccc(F)cc2)c(O)c1	Peg3 promoter 102, TWEAK-Fn14 inh 85, TROY NFkB inh 89, HIF-2a inh 64 | HIF-2a conf 58 | HIF-1a counter 105
COc1ccc(CCNC(=O)CSc2nn(-c3ccccc3)c(=S)s2)cc1	none
Cc1ccc2sc(N(CCCN(C)C)C(=O)CCS(=O)(=O)c3ccccc3)nc2c1C	Peg3 promoter 107.5, TWEAK-Fn14 inh 63.0, HIF-2a inh 88.2, CF NFkB inh 91.8, KKLEB tox -81.0 | HIF-2a conf inactive | HIF-1a counter 77.5
Cc1ccccc1NC1=C(C(=O)c2ccccc2)N(C)S(=O)(=O)c2ccccc21	none
N#Cc1ccc(C(=O)Nc2nnc(-c3cccs3)o2)cc1	none
O=C(c1ccccc1)c1c2c(cc3sc4ccccc4[n+]13)-c1cccc3cccc-2c13	Peg3 promoter 100.9, TWEAK-Fn14 inh 60.0, HIF-2a inh 77.5 | HIF-2a conf 56.5 | HIF-1a counter 98.2
COc1ccc(-n2nc3c(N4CCC(C(=O)NCc5ccccc5C)CC4)nnc(C)c3c2C)cc1	Peg3 promoter 104, HIF-2a inh 91 | Mdm2-MdmX confirm 103 | HIF-2a conf 65 | HIF-1a counter 96
Cc1cc(Nc2ccc([N+](=O)[O-])cc2)c2ccccc2n1	none | Mdm2-MdmX confirm 103
O=C(Nc1ccc(Cl)cc1Cl)c1cccc(N2C(=O)C=CC2=O)c1	Peg3 promoter 108, HIF-2a inh 44 | HIF-2a conf 80 | HIF-1a counter inactive
CC(C)C[C@@H](C(=O)NC1CC1)N1C(=O)N2CCc3c([nH]c4ccccc34)[C@@]2(C)C1=O	none
Cc1ccc(C)c(-c2nc3cc(N)ccc3o2)c1	TWEAK-Fn14 inh 66.6, HIF-2a inh 64.9 (no result: TROY NFkB inh) | HIF-2a conf 70.3 | HIF-1a counter inactive
Cc1c(NC(=O)c2ccc(Br)o2)c(=O)n(-c2ccccc2)n1C	none
O=C(Oc1cc(=O)oc2ccccc12)c1cccnc1Cl	none
NS(=O)(=O)c1ccc(CNC(=O)CSc2ccccc2)cc1	none
Cc1ccc(CNC(=O)[C@H]2O[C@@H](n3ccc(N)nc3=O)[C@H](O)[C@@H]2O)o1	none
S=C(Nc1ccccc1)Nc1nc2ccccc2n1CCOc1ccccc1	HIF-2a inh 90 | HIF-2a conf inactive | HIF-1a counter 97
O=c1c(Br)c(Br)cnn1-c1ccccc1	Peg3 promoter 108, TWEAK-Fn14 inh 93, TROY NFkB inh 77, HIF-2a inh 96, CF NFkB inh 90, KKLEB tox -85 | HIF-2a conf 99 | HIF-1a counter 107
NCCOc1ccc(C2CCCCC2)cc1	none
O=C(NC(=S)Nc1ccc2c(c1)OCCO2)c1ccco1	none
CN1CCN(C(=O)Nc2cccc3ccccc23)CC1	none
CCN(CC)CCN1C(=O)C(=O)/C(=C(/O)c2ccc(OC(C)C)cc2)C1c1ccncc1 (stereo unspecified)	none
Cc1noc(C)c1S(=O)(=O)N(C)C[C@H]1OCc2cn(nn2)CCCC(=O)N([C@H](C)CO)C[C@@H]1C	none

Screening results: PubChem BioAssay, Sanford-Burnham Center for Chemical Genomics
